According to PubChem BioAssay (NCI):
This is part of a sample that, as a whole, favours compounds with a hit. Of some 79,000 tested, about 15% had one in any assay. No stated cut-off is given here; in the data, active means growth inhibition above about 70%; inactive means the rest.

Columns and labels:
[1] = NCI Yeast Anticancer Drug Screen. Data for the rad50 strain (AID 155);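 further: 0% = growth of vehicle-only cultures of the same strain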; details: S. cerevisiae rad50 strain growth inhibition; at 50.0 µM; stronger effect = higher value
In short: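 Yeast carrying a defined DNA repair defect were exposed to test compounds, and growth was compared with vehicle-treated controls to give percent inhibition.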

[2] = NCI Yeast Anticancer Drug Screen. Data for the mec2-1 strain (AID 157); details: S. cerevisiae mec2-1 strain, at 50.0 µM, stronger effect = higher value
In short: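 Growth inhibition is read against vehicle-treated controls after compound exposure of the mec2-1 yeast strain, which is defective in DNA damage repair or cell cycle control.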

[3] = NCI Yeast Anticancer Drug Screen. Data for the sgs1 mgt1 strain (AID 161);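 further: 0% = growth of cultures given vehicle only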; details: S. cerevisiae sgs1 mgt1 strain, at 50.0 µM, stronger effect = higher value
In short: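 Compounds are added to genetically altered yeast, and growth is compared with cultures given vehicle alone to give percent inhibition.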

[4] = NCI Yeast Anticancer Drug Screen. Data for the cln2 rad14 strain (AID 165);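 further: 0% = growth equal to vehicle treated cultures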; details: S. cerevisiae cln2 rad14 strain, at 50.0 µM, stronger effect = higher value
In short: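 Growth inhibition, relative to vehicle-treated controls, is the read-out. The test organism is a yeast strain with defined genetic alterations, cln2 rad14.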

[5] = NCI Yeast Anticancer Drug Screen. Data for the bub3 strain (AID 167); details: S. cerevisiae bub3 mutant strain, at 50.0 µM, stronger effect = higher value
In short: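 Compounds were applied to a genetically altered yeast strain carrying a cell-cycle control defect. Growth inhibition was scored against vehicle-treated controls.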

[6] = NCI Yeast Anticancer Drug Screen. Data for the mlh1 rad18 strain (AID 175); details: S. cerevisiae mlh1 rad18 strain growth inhibition; at 50.0 µM; stronger effect = higher value
In short: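 Cells of a genetically altered yeast strain, deficient in DNA damage repair, were treated with compound. Their growth was then compared with that of vehicle-treated cultures to give inhibition.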

Measured: growth inhibition

Cc1ccc(C(O)(c2ccc(C)cc2)c2ccccn2)cc1
inactive: [1] -6.65% | [2] 16.9% | [3] -7% | [4] -13.8% | [5] 9.45% | [6] -35%

O=P(OCCCCCl)(OCCCCCl)C(Cl)Cl
inactive: [1] -6.4% | [2] -11.6% | [3] 0.65% | [4] 5.8% | [5] 4.5% | [6] 6.5%

O=C1NC(=O)C(Cc2ccc3c(c2)OCO3)C(=O)N1
inactive: [1] -6.05% | [2] -9.5% | [3] 4.95% | [4] -62.9% | [5] 7.35% | [6] 8.15%

O=C(O)c1c(Cl)n(Cc2cc(Cl)ccc2Cl)c2ccccc12
inactive: [1] 4.5% | [2] 14.3% | [3] 19.9% | [4] 19.9% | [5] 11.3% | [6] 22.2%

CCCC/C=C/C=C/C=C/CCCCCCCC(=O)OCC(COC(=O)CCCCCCC/C=C/C1C=CC(CCCC)C(C(=O)O)C1C(=O)O)OC(=O)CCCCCCC/C=C/C=C/C=C/CCCC (configuration not stated) (tested in a mixture with another compound)
inactive: [1] -10.8% | [2] -20.1% | [3] 4.55% | [4] -3.85% | [5] 7.6% | [6] -0.45%

CCCOC(=O)c1ccccc1N
inactive: [1] 6.05% | [2] -1.25% | [3] -1.55% | [4] -16.9% | [5] -4.75% | [6] -19.4%

N#CS.N=C=S.O=N[O-].[Co+3].[NH-]CC[NH-].[NH-]CC[NH-]
inactive: [1] -6.55% | [2] 6.3% | [3] 8.25% | [4] -34% | [5] 50.7% | [6] 12.7%

Cc1ccccc1NC(N)=S
inactive: [1] 27.6% | [2] 9.15% | [3] -8.2% | [4] 1.55% | [5] 5.4% | [6] 15.7%

CC(=O)NC(CS)C(=O)[O-].CC(=O)NC(CS)C(=O)[O-].N.N.[Pt+4] (configuration not stated)
inactive: [1] 7.85% | [2] -9.85% | [3] 15.2% | [4] -38.1% | [5] 14.4% | [6] 27.2%

CN/N=C(/CCN1CCCC1)CC(c1ccccc1)c1c(O)c2ccccc2oc1=O (configuration not stated)
inactive: [1] 35.5% | [2] 9% | [3] 29.6% | [4] 35.2% | [5] 31.5% | [6] 37.4%

C1CN2CCOC2O1
inactive: [1] -12.4% | [2] 15.2% | [3] -9.1% | [4] 4.65% | [5] 7.45% | [6] -7.1%

Cc1cc[n+](CCc2ccccc2)cc1
inactive: [1] 7.95% | [2] 15.1% | [3] 15.2% | [4] -8.35% | [5] 8.75% | [6] 9.6%

OC(c1ccccc1)C(Cl)(Cl)Cl (configuration not stated)
inactive: [1] 17.1% | [2] -10.8% | [3] 13.7% | [4] -42.1% | [5] -14.1% | [6] 3.55%

COC[n+]1cccc(C2CCC[N+]2(C)C)c1 (configuration not stated)
inactive: [1] 6.35% | [2] 1.25% | [3] 6.8% | [4] 9.9% | [5] 1.8% | [6] 15.5%

CCC(=O)OC1(c2ccccc2)CCN(CCC(=O)c2ccccc2)CC1
inactive: [1] 45.5% | [2] 28.4% | [3] 36.8% | [4] 19.2% | [5] 36.8% | [6] 25.9%

CCC(=O)c1ccc(OC)c(OC)c1
inactive: [1] 7% | [2] -1.3% | [3] -0.15% | [4] -2.85% | [5] 15.7% | [6] 1.75%

CN(C)CCNC(=O)c1cccc(COC(=O)N(CCCl)CCCl)c1[N+](=O)[O-]
inactive: [1] 9.55% | [2] -2.4% | [3] 15.8% | [4] 10.1% | [5] -9.45% | [6] 9.7%

COCC(C)OC(=O)Cc1ccccc1 (configuration not stated)
inactive: [1] -10.9% | [2] -8.2% | [3] -8.6% | [4] -85.6% | [5] -49.1% | [6] -31.1%

O=P(O)(O)CCc1ccccc1
inactive: [1] -3.85% | [2] 1.5% | [3] -5.2% | [4] -15.8% | [5] -2.7% | [6] 7.7%

N.N.N.N.N.N.O=N[O-].[Br-].[Co+3].[Co+3].[OH3+].[OH3+]
inactive: [1] 7.15% | [2] 9.25% | [3] -15.4% | [4] 15.9% | [5] 6.25% | [6] -7.9%

O=C1c2ccccc2C(=O)c2ccccc21
inactive: [1] 37% | [2] 5.25% | [3] 1.95% | [4] -29.4% | [5] 25.5% | [6] 47.5%

ClCc1nc(-c2ccco2)no1
inactive: [1] 6.1% | [2] 51.2% | [3] 20.6% | [4] -42.5% | [5] 4.55% | [6] 29.9%

[N-]=[N+]=C1C(=O)C2CC3CC1CC2C3 (configuration not stated)
inactive: [1] -3.55% | [2] 12.7% | [3] -9.35% | [4] 8.55% | [5] 1.9% | [6] 1.5%

CCC1(C(C)C=C(C)C)C(=O)NC(=O)NC1=O (configuration not stated)
inactive: [1] -28.6% | [2] -12.4% | [3] -4.75% | [4] 1.45% | [5] 10.3% | [6] -10.2%

CC(=O)c1ccccc1N=Nc1ccc(N(CCCl)CCCl)cc1C
inactive: [1] 13.5% | [2] 19.7% | [3] 12.9% | [4] 0.95% | [5] 20.5% | [6] 31.4%

COc1ccc2[nH]c3c(c2c1)CCNC3C (configuration not stated)
inactive: [1] 2.3% | [2] -12.6% | [3] 2.6% | [4] -52.1% | [5] 5.4% | [6] -17.3%

COc1c2c(cc3c1OCO3)[C@]13C=C[C@H](OC)C[C@H]1N(C2)CC3O (some centres not stated)
inactive: [1] 17.2% | [2] 5.75% | [3] 3.6% | [4] -0.55% | [5] 1.55% | [6] -53.9%

[NH2-].[NH2-].[NH2-].[NH2-].[NH2-].[NH2-].[Ru+6]
inactive: [1] -15.8% | [2] -12.1% | [3] -21.9% | [4] 9.4% | [5] -24.1% | [6] -20.8%

CC(C)(C)N.[O]=[Cr](=[O])([OH])[OH]
inactive: [1] 20.9% | [2] 7.45% | [3] 29.1% | [4] -2.25% | [5] 21.7% | [6] 21%

COc1cccc(C2CC(=O)c3cccn32)c1 (configuration not stated)
inactive: [1] 11.3% | [2] 1.65% | [3] -4.7% | [4] 21.3% | [5] -5.25% | [6] -17.2%

CC[N+]1(CC)CC[N+](CC)(CC)CC1 (tested in a mixture with another compound)
inactive: [1] 6.1% | [2] -28.8% | [3] 4.85% | [4] 0.45% | [5] -0.95% | [6] 29.1%

NC1C(=O)NC(=O)NC1=O
inactive: [1] 4.2% | [2] 11.4% | [3] 8.4% | [4] 15.1% | [5] 4.6% | [6] 22.8%

CCOC(=O)C1C(=O)NC2CCC(=O)CC21c1ccc2c(c1)OCO2 (configuration not stated)
inactive: [1] 10.7% | [2] -9.5% | [3] -1.8% | [4] -3.55% | [5] 23.9% | [6] 11.2%

CN(C)CCNc1nc2c(no[n+]2[O-])c2ccccc12
inactive: [1] -28.9% | [2] -24.8% | [3] -14.3% | [4] -12.8% | [5] 3.35% | [6] -19.9%

COc1ccc(C=C(C#N)C#N)cc1OC
inactive: [1] -2.8% | [2] -8.15% | [3] -1.95% | [4] -24.2% | [5] -1.3% | [6] -0.25%

COc1cc(C)c(OP(=O)(OC)OC)cc1C
inactive: [1] 15.3% | [2] 0.7% | [3] 13.6% | [4] 59.1% | [5] 1.7% | [6] -0.65%

[Se]=P(NC1CCCCC1)(NC1CCCCC1)NC1CCCCC1
inactive: [1] 14.5% | [2] -0.9% | [3] 2% | [4] 5.1% | [5] 3.25% | [6] 17.9%

CCOC(OCC)/C(=C\N(C)C)N=C(C#N)C#N
inactive: [1] 0.95% | [2] -2.4% | [3] 5.35% | [4] -35.4% | [5] 3.25% | [6] -2.05%

CN1CCN(C)C1=Nc1ccccc1/C=C/C=C1C(=O)N(C)C(=O)N(C)C1=O
inactive: [1] 2.7% | [2] 8.5% | [3] 12.8% | [4] 12.2% | [5] -1.2% | [6] 14.8%

O=c1c2ccccc2nc(-c2ccccc2Cl)n1-c1nnc(C(F)(F)F)s1
inactive: [1] -13.8% | [2] -13.1% | [3] 18.3% | [4] 6.15% | [5] -13.2% | [6] -6.5%

C1CC[N+]2=C(C1)OCCC2
inactive: [1] 12.1% | [2] -2.15% | [3] 6.75% | [4] -17.2% | [5] -1.9% | [6] 4.25%

O=C1C=CC(=O)N1CO
inactive: [1] 23.2% | [2] 19.2% | [3] 9% | [4] 6.4% | [5] 26.9% | [6] 9.25%
